Experimental data published in the supplement of paper PMC6555819.

Columns and labels:
Assay in all cases: PBM binding z-score (relative to random genomic background probes); higher = stronger binding; sequences stand for … in GC…GCGATTGACAGCGTAGAATGAAGG
[1] = test system: FXR:RXRa (NR concentration 270 nM, RXRa partner concentration 90 nM)
Outline: (§1)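 Binding z-scores take random background probes as their reference. They come from custom Agilent 4×180K protein-binding microarrays incubated 1 h with ligand-free nuclear receptor dimers, with antibodies against each partner (one per run) detecting binding. Scanned fluorescence was regression-normalized.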

[2] = test system: LXRa:RXRa (NR concentration 270 nM, RXRa partner concentration 90 nM)
Outline: as §1

[3] = test system: LXRa homodimer (NR concentration 270 nM)
Outline: as §1

[4] = test system: LXRb:RXRa (NR concentration 270 nM, RXRa partner concentration 90 nM)
Outline: as §1

[5] = test system: LXRb homodimer (NR concentration 270 nM)
Outline: as §1

[6] = test system: PPARa:RXRa (NR concentration 270 nM, RXRa partner concentration 90 nM)
Outline: as §1

[7] = test system: PPARg:RXRa (NR concentration 180 nM, RXRa partner concentration 90 nM)
Outline: as §1

[8] = test system: PPARg:RXRa 270nM:90nM, anti-RXR (NR concentration 270 nM, RXRa partner concentration 90 nM)
Outline: as §1

[9] = test system: PPARg:RXRa 30nM:10nM, anti-RXR (NR concentration 30 nM, RXRa partner concentration 10 nM)
Outline: as §1

[10] = test system: PPARg:RXRa 90nM:30nM, anti-RXR (NR concentration 90 nM, RXRa partner concentration 30 nM)
Outline: as §1

[11] = test system: PPARg:RXRa DBDmut IVT, anti-RXR (DBD mutation: RXRa K156A/R161A, NR concentration 270 nM, RXRa partner concentration 90 nM)
Outline: as §1

[12] = test system: PPARg:RXRa IVT, anti-PPARg (NR concentration 270 nM, RXRa partner concentration 90 nM)
Outline: as §1

[13] = test system: PPARg DBDmut:RXRa IVT, anti-PPARg (DBD mutation: PPARg1 K132A/R137A, NR concentration 270 nM, RXRa partner concentration 90 nM)
Outline: as §1

[14] = test system: PPARg DBDmut IVT, anti-PPARg (DBD mutation: PPARg1 K132A/R137A, NR concentration 270 nM)
Outline: as §1

[15] = test system: PPARg homodimer (NR concentration 180 nM)
Outline: as §1

[16] = test system: PXR:RXRa (NR concentration 270 nM, RXRa partner concentration 90 nM)
Outline: as §1

[17] = test system: PXR homodimer (NR concentration 270 nM)
Outline: as §1

[18] = test system: RARa:RXR (NR concentration 270 nM, RXRa partner concentration 90 nM)
Outline: as §1

[19] = test system: RARa homodimer (NR concentration 270 nM)
Outline: as §1

[20] = test system: RARb:RXRa (NR concentration 270 nM, RXRa partner concentration 90 nM)
Outline: as §1

Sequence | PBM binding z-score [1] | PBM binding z-score [2] | PBM binding z-score [3] | PBM binding z-score [4] | PBM binding z-score [5] | PBM binding z-score [6] | PBM binding z-score [7] | PBM binding z-score [8] | PBM binding z-score [9] | PBM binding z-score [10] | PBM binding z-score [11] | PBM binding z-score [12] | PBM binding z-score [13] | PBM binding z-score [14] | PBM binding z-score [15] | PBM binding z-score [16] | PBM binding z-score [17] | PBM binding z-score [18] | PBM binding z-score [19] | PBM binding z-score [20]
CGAACGAGGGCATAAGTTGATAGCAAATGCCGAT | 0.0955 | -0.0152 | -0.319 | 0.143 | -0.74 | 1.49 | 1.93 | 2.59 | 0.799 | 2.34 | 2.66 | 1.67 | -0.0137 | -0.0553 | 0.0801 | 0.19 | 0.226 | 0.129 | -0.269 | 1.58
CCTTACGGGCCAAGGTTATAGCACGGGTGGTACG | -0.197 | 0.16 | -0.442 | -0.247 | -0.834 | 0.498 | 0.573 | 0.597 | -0.309 | -0.163 | -0.837 | -0.312 | -1.25 | -0.861 | 0.309 | 0.0685 | -0.372 | 0.242 | 0.00233 | 1.13
CAGACTGGGGCAAAGGTTACCATACTCAGTACGA | 2.11 | 2.13 | 0.0267 | 2.49 | -0.226 | 5.94 | 10.9 | 8.6 | 9.03 | 10.1 | 5.78 | 6.11 | 0.811 | -0.289 | 1.61 | 2.57 | 0.354 | 3.86 | 0.632 | 2.66
ATTTCTAGGTAAAGATAGTTCAGTGAATGCAAAT | 0.355 | 4.21 | 0.857 | 1.02 | 0.567 | 1.39 | 1.3 | 1.27 | 0.883 | 1.07 | 4.34 | 3.44 | 1.56 | 1.86 | 1.56 | 1.08 | 1.16 | 0.625 | 1.49 | 0.8
GCTCGGAGGACAAGGTCAAAGCTTTGTCCGTAGA | 4.6 | 3.98 | 0.466 | 3.14 | 0.0189 | 4.19 | 2.56 | 3.57 | 0.553 | 2.47 | 0.217 | 2.07 | -1.59 | -1.02 | 1.34 | 3.51 | 0.43 | 3.77 | -0.688 | 4.08
CGAACCAGGTCAGAACAGGACAGTGAAGGATGAT | 2.83 | 1.68 | 0.0841 | 0.939 | -0.216 | 2.43 | 2.14 | 1.88 | 0.485 | 1.32 | 3.56 | 3.58 | 0.325 | -0.243 | 1.16 | 1.66 | -0.119 | 1.4 | 0.21 | 3.05
TAGCCTAGGTCAGATCGGGCCAGTATACGCTATA | 1.61 | 1.09 | -0.264 | 0.666 | -0.213 | 1.7 | 0.85 | 0.845 | -0.133 | 0.327 | 0.415 | 1.78 | 0.225 | -0.375 | 0.0641 | 1.01 | -0.518 | 1.42 | -0.937 | 3.02
CCGAGTAGGTGATGGGGCATTCAGGCAACGGTGA | -0.0189 | -0.218 | -0.529 | -0.326 | -1.01 | 1.72 | 3.51 | 4.41 | 2.46 | 4.61 | 2.92 | 3 | 0.0749 | -1.06 | 0.758 | -0.262 | -0.379 | -0.226 | -0.778 | 0.297
GCGACTGGGGCAAAGCAGTTTACCATAAGGTTGG | -0.303 | -0.296 | -0.507 | -0.071 | -1.21 | 0.822 | 1.17 | 1.31 | -0.433 | 0.756 | 4.75 | 3.5 | 0.0777 | -0.489 | 0.131 | 0.655 | -0.386 | -0.18 | -0.418 | 0.776
CCTACAGGGCCAAAAAGGTCATTGATGCCGATAA | 4.22 | 4.32 | 2.83 | 4.2 | 0.284 | 4.61 | 1.51 | 2.74 | 0.52 | 1.49 | -0.0995 | 0.938 | -1.38 | -1.06 | 2.94 | 5.28 | 4.66 | 5.28 | 1.42 | 4.26
CCGACTTGGGCAAGGTTACCATAACGCACAGCCA | 0.05 | 0.652 | -0.339 | 0.538 | -0.76 | 0.821 | 0.77 | 0.417 | -0.317 | 0.00151 | 0.0909 | 0.144 | -0.175 | -0.816 | 0.358 | 0.327 | 0.162 | 0.774 | 0.309 | 0.889
CTCGAAAGGTCGTGATCAGGTGAGTATACCAAAC | 5.37 | 3.83 | 0.129 | 3.24 | 0.0388 | 4.89 | 3.12 | 3.71 | 1.2 | 2.73 | 0.796 | 1.71 | 1.37 | 0.63 | 2.1 | 3.28 | -0.0349 | 4.26 | 0.477 | 3.96
ACAGACAGGTGAGTGAGGGTAACTCAGCTGGACG | 0.174 | 0.269 | -0.243 | -0.0988 | -0.478 | 0.503 | 0.629 | 0.0987 | -0.248 | -0.159 | 0.621 | 0.841 | -0.523 | -0.675 | 0.225 | -0.025 | 0.261 | 0.222 | -0.162 | 0.987
CCAGACAGGTAAGAAGGTAACTCAGCCTCGATTA | 0.251 | 0.138 | -0.169 | 0.0955 | -0.296 | 0.0886 | 0.35 | -0.153 | -0.728 | -0.359 | 0.139 | -0.122 | -0.475 | -0.368 | 0.961 | 0.129 | 0.112 | 0.274 | 0.51 | 0.0631
